# Measured values reported in PubChem BioAssay AID492973 (The Scripps Research Institute Molecular Screening Center, 2010).
# A number with no mark means an inactive call. Activity calls are given as the source filed them.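 Rule for the calls: active = inhibition above 50% of the enzyme in parasite cell lysate; inactive = the rest.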
# Test: PfM17LAP inhibitors in parasite extract, late-stage follow-up, cell lysate, fluorescence, Plasmodium falciparum lysate, powder samples (AID 492973)
# Details: P. falciparum cell lysate, H-Leu-NHMec fluorescence; at 5 µM; active compounds read high
row,Compound,inhibition
1,COC(=O)c1c(-c2ccc(C)cc2)csc1NC(=O)[C@H]1CC=CC[C@H]1C(=O)O,58% (active)
2,N#Cc1c(NC(=O)[C@@H]2C3C=CC(C3)[C@@H]2C(=O)O)sc2c1CCCCC2 (stereo not given in full),30%
3,COc1cc(NC(=O)CSc2nnc3c(C)cc4cc(C)cc(C)c4n23)c(C(=O)O)cc1OC,55% (active)
4,O=C(CSc1nccc(=O)[nH]1)Nc1ccc(Br)c(Cl)c1,43%
5,CCc1cc2ccc(C)cc2nc1SCC(=O)Nc1cc(OC)c(OC)cc1C(=O)O,69% (active)
6,CCn1c2ccccc2c2cc(NC(=O)CSc3nccc(=O)[nH]3)ccc21,49%
7,Cc1ccc(-n2c(C)cc(C(=O)COC(=O)c3ccc[nH]c3=O)c2C)cc1C,54% (active)
8,O=C(Nc1cccc(Cl)c1)[C@H]1CC=CC[C@H]1C(=O)O,24%
9,C=CCn1c(SCC(=O)Nc2cccc3ccccc23)nc(O)c(CC)c1=O,31%
10,COC(=O)c1c(NC(=O)[C@H]2CC=CC[C@H]2C(=O)O)sc(C)c1C,31%
11,S=c1nc(-c2ccccc2Br)[nH][nH]1,26%
12,CC(C)c1ccc(NC(=O)[C@H]2CCCC[C@H]2C(=O)O)cc1,27%
13,Cc1ccc(-c2c(C)sc(NC(=O)[C@@H]3C4CCC(O4)[C@@H]3C(=O)O)c2C(=O)OC(C)C)cc1 (stereo not given in full),23%
14,COc1ccc(-c2cc(=O)[nH][nH]2)cc1,22%
15,Cc1cc(C(=O)COC(=O)c2ccc[nH]c2=O)c(C)n1-c1ccccc1,36%
16,O=C(Nc1ccc(Cl)cc1)Nc1cccc(C(=O)O)c1,65% (active)
17,COc1ccc(C(C)(C)C)cc1NC(=O)[C@H]1CC=CC[C@H]1C(=O)O,40%
18,COc1cc(NC(=O)CSc2nc3ccccc3cc2C)c(C(=O)O)cc1OC,67% (active)
19,COC(=O)c1c(NC(=O)[C@H]2CCCC[C@H]2C(=O)O)sc2c1CCCCC2,65% (active)
20,Cc1ccc(Nc2nnc(SC3CCOC3=O)s2)cc1 (stereo not given),57% (active)
21,COc1ccc2nc(SCC(=O)Nc3cc(OC)c(OC)cc3C(=O)O)c(C)cc2c1,66% (active)
22,O=C(CSc1nc(O)cc(=O)n1-c1ccccc1)Nc1ccc2c3c(cccc13)CC2,22%
23,CCc1ccc(Nc2nnc(SC3CCOC3=O)s2)cc1 (stereo not given),43%
24,COC(=O)c1c(-c2ccco2)csc1NC(=O)[C@H]1CC=CC[C@H]1C(=O)O,51% (active)
25,CCOc1ccc(NC(=O)Nc2ccc3nccnc3c2)cc1,25%
